# Reference: PubChem BioAssay (EPA / NIEHS)
# Results filed as inconclusive are left out. Calls of active or inactive are those of the source. How the source made its calls: active means hit-call score of the fitted dose curve at least 0.9, where 1 is the maximum; inconclusive means response in the unintended direction; inactive means score below 0.9.
# Target: Bile acid receptor (Homo sapiens) (UniProt Q96RI1)
# Experiment: ATG_FXR_TRANS: Attagene TRANS-FACTORIAL HepG2 Assay for Farnesoid X Receptor (FXR) (AID 2282979);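 further: hits raise reporter mRNA above DMSO so AC50 marks FXR activation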
# Conditions: HepG2 Attagene TRANS FXR-GAL4 reporter transcription
# Experimental: ATG_TRANS is a cell-based, multiplexed-readout assay that uses HepG2, a human liver cell line, with measurements taken at 24 hours after chemical dosing in a 24-well plate.ATG_FXR_TRANS is one of 30 assay component(s) measured or calculated from the ATG_TRANS assay. It is designed to make measurements of mRNA induction, a form of inducible reporter, as detected with fluorescence intensity signals by Reverse transcription polymerase chain reaction (RT-PCR) and Capillary electrophoresis technology.Data from the assay component ATG_FXR_TRANS was analyzed into 1 assay endpoint. This assay endpoint, ATG_FXR_TRANS, was analyzed in the positive analysis fitting direction relative to DMSO as the negative control and baseline of activity. Using a type of inducible reporter, measures of mRNA for gain-of-signal activity can be used to understand the reporter gene at the transcription factor-level as they relate to the gene NR1H4. Furthermore, this assay endpoint can be referred to as a primary readout, because this assay has produced multiple assay endpoints where this one serves a reporter gene function. To generalize the intended target to other relatable targets, this assay endpoint is annotated to the nuclear receptor intended target family, where the subfamily is non-steroidal.
# Human liver HepG2 cells are transiently transfected with multiple reporter transcription units (MRTUs) in 6-well plates using FuGene 6 reagent (Roche; 3 ml FuGene/1 mg DNA). The MRTU constructs are regulated by a cis-regulating element (promoter). […] A major difference between the CIS and TRANS system is that in CIS activities of endogenous TFs are measured, whereas the TRANS assay evaluates changes in activities of exogenous, chimeric NR-Gal4 proteins. […] At the end of 24 hour incubation, total RNA was isolated using TriZol reagent (Invitrogen). The isolated RNA is then reverse-transcribed using oligo(dT) primer and Mo-MLV reverse transcriptase (Invitrogen) with DNAse I (Ambion) treatment for 30 min. The one-tenth of the produced cDNA was amplified by PCR using Taq DNA polymerase (Invitrogen) and two reporter sequence-specific primers. The PCR products were fluorescently labeled by primer extension with 6-arboxyfluorescein (6-FAM) 5'-labeled reporter sequence-specific primer (2 min at 95 C, 20 s at 68 C and 10 min at 72 C) and these products were digested with 5U of HpaI (New England Biolabs) for 2h at 37 C. The fragments were purified using Qiaquick PCR columns (Qiagen), analyzed on an ABI 3130xL genetic analyzer (Applied Biosystems) with peak positions identified by using a set of X-rhodamine (ROX)-labeled MapMarker1000 molecular weight standards (BioVentures). The raw capillary electrophoresis data was processed using Attagraph software (Attagene).
# Sequence of Bile acid receptor (Homo sapiens) (Q96RI1 whole entry, looked up): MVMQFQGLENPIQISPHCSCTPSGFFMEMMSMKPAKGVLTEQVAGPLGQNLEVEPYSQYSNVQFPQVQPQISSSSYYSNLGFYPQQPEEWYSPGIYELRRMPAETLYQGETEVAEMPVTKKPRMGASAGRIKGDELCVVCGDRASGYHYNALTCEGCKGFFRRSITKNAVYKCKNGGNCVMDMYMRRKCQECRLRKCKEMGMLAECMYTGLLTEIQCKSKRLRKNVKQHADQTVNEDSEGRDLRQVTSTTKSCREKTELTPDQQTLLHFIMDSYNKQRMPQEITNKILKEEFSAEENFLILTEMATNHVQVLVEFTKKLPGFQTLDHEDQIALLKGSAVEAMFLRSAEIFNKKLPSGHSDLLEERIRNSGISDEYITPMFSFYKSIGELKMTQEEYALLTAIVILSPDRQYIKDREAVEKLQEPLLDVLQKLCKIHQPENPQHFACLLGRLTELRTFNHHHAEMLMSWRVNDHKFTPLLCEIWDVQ
Compound,outcome,AC50
NCC1CCCC(CN)C1 (stereo not given),inactive,–
CCCCCC(=O)CC,inactive,–
O=C(O)COCC(=O)O,inactive,–
CN(C)CCOc1ccc(/C(=C(/CCCl)c2ccccc2)c2ccccc2)cc1,inactive,–
COc1ccc(CCN2CCC(Nc3nc4ccccc4n3Cc3ccc(F)cc3)CC2)cc1,inactive,–
CC1(C)COCN1,inactive,–
CC1=C(Br)C(=O)C(Br)=C/C1=C(/c1ccccc1S(=O)(=O)O)c1cc(Br)c(O)c(Br)c1C,inactive,–
CCOC(=O)CC(C)O (stereo not given),inactive,–
CN(C)CCOC(C)(c1ccccc1)c1ccccn1 (stereo not given),inactive,–
CCc1cc(Cc2cc(CC)cc(C(C)(C)C)c2O)c(O)c(C(C)(C)C)c1,inactive,–
COS(=O)(=O)O,inactive,–
CCCCCc1ccco1,inactive,–
FC(F)(F)COCC(F)(F)F,inactive,–
CCC1(c2ccccc2)C(=O)NCNC1=O,inactive,–
Clc1cc(Cl)c(-c2c(Cl)c(Cl)cc(Cl)c2Cl)cc1Cl,inactive,–
OCCOCCN1CCN(C2=Nc3ccccc3Sc3ccccc32)CC1,inactive,–
COc1ccc(COC(C)=O)cc1,inactive,–
O=C1c2ccccc2C(=O)c2c(O)ccc(O)c21,inactive,–
CCCCC1CCC(O)CC1 (stereo not given),inactive,–
ClC(c1ccccc1)(c1ccccc1)c1ccccc1,inactive,–

Compound,outcome,AC50
COC(=O)Nc1ccc(Cl)c(Cl)c1,inactive,–
CCCCC(CC)COC(=O)c1ccc(O)cc1 (stereo not given),inactive,–
Oc1ccc2cc(SSc3ccc4cc(O)ccc4c3)ccc2c1,inactive,–
C=C(C)C(=O)OCC(CC)(COC(=O)C(=C)C)COC(=O)C(=C)C,inactive,–
COC(C)(C)CC(C)=O,inactive,–
CC(C)CC(C)CC(O)CC(C)C (stereo not given),inactive,–
CCCCCCCCCCCCCCCC(=O)OC/C=C(C)/C=C/C=C(C)/C=C/C1=C(C)CCCC1(C)C,inactive,–
CSCCC=O,inactive,–
Cc1ccc(S(=O)(=O)Oc2ccc(N=Nc3ccc(-c4ccc(N=Nc5c(O)ccc6cc(S(=O)(=O)O)cc(S(=O)(=O)O)c56)c(C)c4)cc3C)cc2)cc1,inactive,–
CCOC(=O)COC(=O)c1cc(Oc2ccc(C(F)(F)F)cc2Cl)ccc1[N+](=O)[O-],inactive,–
C=CC(C)(O)CCC=C(C)C (stereo not given),inactive,–
CC(C=O)Cc1ccc(C(C)(C)C)cc1 (stereo not given),inactive,–
CC1C2CC(CC2C2CCCC(O)C2)C1(C)C (stereo not given),–,58.4 µM (active)
OCc1ccc(Cl)cc1Cl,inactive,–
C[C@H]1C[C@@H](O)CC(C)(C)C1,inactive,–
C[Si]1(C)O[Si](C)(C)O[Si](C)(C)O1,inactive,–
CCCCCCCCCCCCN1CCCCCC1=O,inactive,–
CC(=O)O[C@@H]1C[C@@H]2CC[C@@]1(C)C2(C)C,inactive,–
COc1ccccc1[N+](=O)[O-],inactive,–
CCC(Cl)C(Cl)C(Cl)CC(Cl)C(Cl)C(C)Cl (stereo not given),–,11 µM (active)
